Counter-ions that a name gives are not always drawn.
Key:
Details in all cases: 20 µM
[1] = system: Salmonella enterica typhimurium; assay: growth AUC normalised to DMSO control (fraction of control); higher = less growth inhibition, active = hit call of the paper
Outline: (§1)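 Hemin and NAD were added to the medium for Haemophilus parainfluenzae. All pathogens, after two anaerobic passages, were inoculated at a starting OD578 of 0.01 into pre-reduced mGAM plates with 20 μM compound and 1% DMSO under breathable seals, and OD578 was read hourly for 24 h in three biological replicates. AUC of each growth curve was obtained with the trapezoidal rule up to the exponential-to-stationary transition and normalised to DMSO controls from the same plate.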

[2] = system: Shigella flexneri; assay: as above
Outline: as §1

[3] = system: Vibrio cholerae; assay: as above
Outline: as §1

[4] = system: Yersinia pseudotuberculosis; assay: as above
Outline: as §1

[5] = system: P. vulgatus RND KO; assay: growth AUC normalised to DMSO control (median) (fraction of control); higher = less growth inhibition, active = hit call of the paper
Outline: (§2)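 Area under the growth curve, calculated by the trapezoidal rule up to entry into stationary phase, was normalised to vehicle wells on the same plate. Strains had been passaged twice overnight without oxygen and then grown in mGAM in 96-well plates from OD578 0.01, each with an approved-drug library compound at 20 μM in 1% DMSO. OD578 was read hourly over 24 h in an anaerobic incubator, and the median of three biological replicates is given.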

[6] = system: P. vulgatus WT; assay: as above
Outline: as §2

[7] = system: S. enterica typhimurium WT; assay: as above
Outline: as §2

[8] = system: S. enterica typhimurium tolC KO; assay: as above
Outline: as §2

Measured: growth AUC normalised to DMSO control
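For growth AUC normalised to DMSO control (median) in this document: active when median AUC fell below 0.1.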

O=C(OCC(O)CO)c1ccccc1Nc1ccnc2cc(Cl)ccc12 (stereo not given) [Glafenine hydrochloride]
inactive: [1] 0.981 | [2] 0.938 | [3] 0.88 | [4] 0.941 | [5] 1.01 | [6] 0.995 | [7] 0.997 | [8] 0.935

CN1CCN(CCCN2c3ccccc3Sc3ccc(Cl)cc32)CC1 [Prochlorperazine dimaleate]
inactive: [1] 1.01 | [2] 1.02 | [3] 0.947 | [4] 1 | [5] 1.01 | [6] 0.981 | [7] 0.996 | [8] 0.892

CS(=O)(=O)Nc1ccc([N+](=O)[O-])cc1Oc1ccccc1 [Nimesulide]
inactive: [1] 0.985 | [2] 0.953 | [3] 0.907 | [4] 0.984 | [5] 0.983 | [6] 0.979 | [7] 0.988 | [8] 0.984

CN(C(=O)C(Cl)Cl)c1ccc(OC(=O)c2ccco2)cc1 [Diloxanide furoate]
inactive: [1] 0.998 | [2] 0.959 | [3] 0.97 | [4] 0.978 | [5] 0.988 | [6] 0.996 | [7] 0.995 | [8] 0.966

COC(=O)[C@H]1[C@H]2C[C@@H]3c4[nH]c5cc(OC)ccc5c4CCN3C[C@H]2C[C@@H](OC(=O)c2cc(OC)c(OC)c(OC)c2)[C@@H]1OC [Reserpine]
inactive: [1] 1.02 | [2] 1.05 | [3] 1.06 | [4] 1.02 | [5] 1.04 | [6] 1.05 | [7] 1.02 | [8] 1

CCOCCn1c(N2CCCN(C)CC2)nc2ccccc21 [Emedastine difumarate]
inactive: [1] 0.995 | [2] 0.997 | [3] 0.992 | [4] 0.996 | [5] 1.03 | [6] 1.05 | [7] 1 | [8] 0.989

CN1CCOC(c2ccccc2)c2ccccc2C1 (stereo not given) [Nefopam hydrochloride]
inactive: [1] 0.987 | [2] 0.993 | [3] 0.983 | [4] 1 | [5] 0.992 | [6] 0.982 | [7] 1 | [8] 0.988

CCN(CC)CCOC(=O)c1ccc(N)cc1 [Procaine hydrochloride]
inactive: [1] 1 | [2] 0.992 | [3] 1.01 | [4] 1 | [5] 1.02 | [6] 0.989 | [7] 0.992 | [8] 0.998

COc1ccc2cc(CCC(C)=O)ccc2c1 [Nabumetone]
inactive: [1] 1.03 | [2] 0.998 | [3] 0.929 | [4] 0.999 | [5] 0.99 | [6] 1 | [7] 1 | [8] 0.963

CCN(CC)CCOCCOC(=O)C1(c2ccccc2)CCCC1 [Carbetapentane citrate]
inactive: [1] 0.995 | [2] 1 | [3] 1 | [4] 1 | [5] 1.01 | [6] 1.01 | [7] 0.995 | [8] 0.992

CCC[C@H](N[C@@H](C)C(=O)N1[C@H](C(=O)O)C[C@@H]2CCCC[C@@H]21)C(=O)OCC [Perindopril]
inactive: [1] 1.02 | [2] 1.02 | [3] 0.963 | [4] 1.04 | [5] 1.03 | [6] 1.04 | [7] 1.01 | [8] 1

CCN(CC)CCNc1ccc(CO)c2sc3ccccc3c(=O)c12 [Hycanthone]
inactive: [1] 0.936 | [2] 0.984 | [3] 0.879 | [4] 0.991 | [5] 0.994 | [6] 0.96 | [7] 0.993 | [8] 0.163

CNC(C)CCC=C(C)C (stereo not given) [Isometheptene mucate]
inactive: [1] 0.988 | [2] 0.995 | [3] 1.01 | [4] 1 | [5] 1.01 | [6] 1.02 | [7] 1.01 | [8] 1

O=C(NCCO[N+](=O)[O-])c1cccnc1 [Nicorandil]
inactive: [1] 0.995 | [2] 0.99 | [3] 0.991 | [4] 0.999 | [5] 0.986 | [6] 0.996 | [7] 1.01 | [8] 1.01

C#C[C@]1(O)CC[C@H]2[C@@H]3CCC4=CC(=O)CC[C@@H]4[C@H]3CC[C@@]21C [Norethindrone]
inactive: [1] 1.01 | [2] 0.977 | [3] 0.996 | [4] 0.988 | [5] 0.997 | [6] 1.03 | [7] 1.01 | [8] 0.993

Source: the supplement of paper PMC12350171
